# DT40 TDP1 CPT: DT40-hTDP1 cell growth loss with CPT | chicken DT40 Tdp1-/-;hTDP1 cells + 20 nM CPT, ATP luminescence, 48 h | 420,000 tested, 12% active | Potency, µM (top dose mostly 46.2 µM), inactives show top-dose activity change, negative = growth inhibition, hits mostly inhibitors; further: potency means the concentration at half of the fitted maximal effect; nearly all actives have a fitted effect of over 55% in size
#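 Cell growth measured by CellTiter-Glo luminescence after a minimum 48 h, 37 C compound exposure with 20 nM CPT in Tdp1-knockout DT40 cells stably expressing hTDP1, seeded 400/well; qHTS titration format.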
# IL-1B inflam inh: inhibitors of inflammasome signaling (IL-1 beta secretion) | THP-1 LPS/ATP IL-1B secretion, AlphaLISA, 16 h; active compounds read low | activity change, % at 57.5 µM | 360,000 tested, 4.7% active | AID 743279; in the data active means activity change below about -50%; inconclusive means mostly about -30% to -49%
#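 Secreted IL-1B measured by AlphaLISA bead assay after 16 h compound exposure of THP-1 cells; compounds (final up to 57.5 uM) added 1 h before LPS (250 ng/mL) and ATP (1.25 mM) stimulation; lower signal means less secretion.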
# HT1080 IDH1KD tx: HT-1080 IDH1 knockdown cell toxicity (counter line); HT-1080 IDH1 knockdown viability, ATP luminescence, 48 h; AID 686971; 360,000 tested, 2% active; Potency, µM (highest dose often 46.1 µM), inactives show at the highest dose activity, negative = toxicity, hits mostly cytotoxic;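 further: potency means the concentration at half of the fitted maximal effect; 0% = DMSO wells and -100% = cell-free medium wells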
#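 After a 2 h attachment period, IDH1KD HT-1080 cells took pin-transferred compound for 48 h at 37 °C; ATP-based luminescence after 10 min room-temperature reagent incubation reported viability.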
# HT1080-NT tox: kills 2HG-producing HT-1080-NT fibrosarcoma cells; HT-1080-NT fibrosarcoma viability, CellTiter-Glo ATP luminescence, 48 h; Potency, µM (top dose mostly 46.1 µM), inactives show at the highest dose activity, negative = less viability, actives largely listed as cytotoxic; 360,000 tested, 1.6% active; AID 686970;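 further: NT is the 2HG producing partner of a matched IDH1 knockdown line; potency means the concentration at half of the fitted maximal effect; 0% = DMSO-treated cells and -100% = media-only wells without cells; nearly all actives have a fitted effect of over 55% in size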
#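 HT-1080-NT; 750 cells/well; 5% FBS RPMI; 48 h compound, 37 degrees C; CellTiter-Glo luminescence; curve fitting and curve-class assignment.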
# TDP1 cell noCPT: qHTS for Inhibitors of human tyrosyl-DNA phosphodiesterase 1 (TDP1): qHTS in cells in absence of CPT; DT40 Tdp1-/- hTDP1 cells, no CPT, ATP luminescence, 48 h; Potency, µM (titrated, usually from 46.2 µM), inactives show top-dose activity change, negative = growth inhibition, usual class: inhibitors; 420,000 tested, 15% active; AID 686978, 2013; further: potency means the concentration at half of the fitted maximal effect; nearly all actives have a fitted effect of over 55% in size
#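 DT40 Tdp1-/-;hTDP1 cells, no CPT (DMSO vehicle only), 400 cells/well; compounds pin-transferred; ≥48 hr, 37 °C; CellTiter-Glo 30 min RT dark, luminescence read.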
# uPA surface inh: inhibitors of cell surface uPA generation | cell surface uPA generation assay, qHTS | Potency, µM (titrated, usually from 38.3 µM), without a hit: at the highest dose activity change, negative = inhibition, hits mostly inhibitors | 330,000 tested, 0.31% active | AID 540303; active means well fitted inhibition curve with a large enough effect; inconclusive means small, poorly fitted or top-dose-only effect; inactive means no such curve, though single readings can be large or run the other way; tested in mouse RAW 264.7 cells; further: potency means the concentration at half of the fitted maximal effect; nearly all actives have a fitted effect of over 55% in size
# The depositor's hits bear a star; ? = inconclusive; / = not tested or not shown; [ ] = remark or other dose. Shown are actives, neighbours in structure and some others; about 19% of the full set was active somewhere. Unless noted, the call rests on the fitted dose curve; in most records, active means well fitted curve in the direction sought with a large enough effect; inconclusive means small, poorly fitted or top-dose-only effect, or another doubt; inactive means no such curve, though single readings can be large; an effect the other way counts as inactive or inconclusive. Unless noted, on the % scale 0 is the no-effect control and ±100 the full control effect.
SMILES,DT40 TDP1 CPT,IL-1B inflam inh,HT1080 IDH1KD tx,HT1080-NT tox,TDP1 cell noCPT,uPA surface inh
CCC(C)(C)c1ccc(OCCCC[n+]2ccccc2)c(C(C)(C)CC)c1,0.581µM*,-14.2,?,16.4µM*,0.0116µM*,11.2µM*
O=c1c(-c2cccs2)nc2cnc(N3CCOCC3)nc2n1-c1ccccc1,-9.1%,/,/,/,-16.5%,/
CC(NC(=O)C1CCOCC1)c1nnc2n1CCN(Cc1cc3c(cc1Cl)OCO3)CC2 (stereo not drawn),2.2%,/,/,/,-3.2%,/
Fc1ccccc1-c1nc2nc3ccccc3nc2n1CC1CCCO1 (stereo not drawn),?,1.2,10.0%,3.5%,?,-2.5%
O=C(C[N+]1(c2ccccc2)CCOCC1)c1ccccc1,?,/,/,/,-28.7%,/
CCOC(=O)N1CCN(C(=O)C2CCC(=O)N(Cc3ccccc3OC)C2)CC1 (stereo not drawn),1.9%,16.3,9.9%,4.9%,3.1%,/
CCCCCC(CC(=O)NO)C(=O)NC(C(=O)N1CCCC1CO)C(C)C (stereo not drawn),2.59µM*,-13.2,-20.3%,-9.7%,1.84µM*,2.7%
CCCCOc1cccc(C(=O)Nc2ccccc2N2CCCC2)c1,-16.2%,-17.3,-2.8%,-2.1%,?,-2.0%
CC(=O)c1ccc(NC(=O)CCc2c(C)nn(-c3ccc4nnc(C)n4n3)c2C)cc1,1.2%,/,/,/,-12.7%,/
CC(NC(=O)c1cc2cc(Br)ccc2oc1=N)c1ccccc1 (stereo not drawn),16.4µM*,-50.7*,0.5%,2.4%,16.4µM*,0.1%
CC(C(=O)N1CCCC1)N(C)CC(=O)Nc1cccc(F)c1 (stereo not drawn),-0.9%,-3.2,-5.4%,11.4%,-5.2%,-8.7%
CCNc1ncc2nc(C)c(=O)n(CCOC)c2n1,-6.0%,/,/,/,-5.8%,/
COc1nnc(-c2ccc(N3CCCCC3)c(N)c2)c2ccccc12,7.31µM*,?,-26.9%,-5.6%,8.2µM*,-6.0%
O=C(c1ccccc1Cl)N1CCCCC1CCN1CCOCC1 (stereo not drawn),-19.8%,/,/,/,-15.8%,/
c1ccc(CNc2ncnc3c2cnn3-c2ccccc2)cc1,5.8µM*,40.7,?,?,4.61µM*,-12.5%
COc1ccc(N=Nc2nc(-c3ccccc3)c(-c3ccccc3)[nH]2)cc1,?,?,-2.4%,-8.8%,16.4µM*,-4.4%
CCCN1C(=O)C(Cc2nc3ccccc3c(=O)n2CC)c2cc(Br)ccc21 (stereo not drawn),1.16µM*,/,/,/,1.16µM*,/
CCn1c(SCC(=O)NNC(=O)c2ccc(C)cc2)nnc1-c1ccncc1,-26.4%,15.5,5.0%,1.9%,20.6µM*,2.3%
CCOC(=O)Cn1nc(C)c(NC(=O)COc2ccccc2)c1C,-1.6%,14.0,1.9%,10.9%,?,-5.2%
COc1ccc(CN2C(=O)c3ccccc3C2c2nnnn2-c2ccc3c(c2)OCCO3)cc1OC (stereo not drawn),14.6µM*,40.2,14.9%,7.6%,20.6µM*,/
Cc1nn(CCCC(=O)NCc2ccc(F)cc2)c(=O)c2c1sc1ccccc12,-25.1%,/,/,/,-18.0%,/
O=C(Nc1ccccc1)C1=C[C@@H](C2CCCCC2)C[C@@H](OCc2ccc(CO)cc2)O1,18.4µM*,0.0,-21.6%,-17.5%,23.1µM*,1.9%
Cc1cccc(NC(=O)CSCC(=O)Nc2sccc2C#N)c1,17.7%,1.2,-0.2%,0.8%,-27.2%,6.5%
COC(=O)C1(Cc2ccc3c(c2)CCC3)Cc2ccc3c(c2C1=O)CCC3 (stereo not drawn),20.6µM*,0.8,21.9%,10.2%,?,-9.2%
CCN(CC(=O)NC(C)(C)C)C(=O)CCl,20.6µM*,-54.9*,0.0%,4.9%,13µM*,-3.6%
SMILES,DT40 TDP1 CPT,IL-1B inflam inh,HT1080 IDH1KD tx,HT1080-NT tox,TDP1 cell noCPT,uPA surface inh
CCNc1nc(N)c(C(=O)C23CC4CC(CC(C4)C2)C3)s1,?,10.5,-1.5%,-6.4%,?,0.6%
CC(C)(C)NC(=O)CSc1ncnc2c1cnn2-c1ccccc1,?,-10.8,-16.5%,-3.0%,?,-9.5%
COc1ccc(C(=O)N2CCN(c3c(C)cccc3C)CC2)cc1OC,23.1µM*,23.6,-6.3%,-1.7%,?,-2.9%
CC(=O)c1sc(NS(=O)(=O)c2ccc(C)cc2)nc1-c1ccccc1,1.7%,-7.2,-6.4%,-4.6%,-20.5%,-1.4%
O=C(c1ccc2c(c1)OCCO2)N(Cc1cccnc1)c1nc2ccc(Cl)cc2s1,-15.6%,/,/,/,-2.7%,/
COCCCNc1nccn2ccnc12,11.5%,-10.5,7.6%,23.6%,-2.1%,/
CCCc1cc(=O)oc2cc(OCC(=O)Nc3ccc(S(N)(=O)=O)cc3)ccc12,-22.5%,8.7,1.5%,0.2%,-25.2%,7.0%
C=C1C(=O)[C@]23C[C@H]1CCC2[C@@]1(C)C(C[C@@H]3O)[C@](C)(C(=O)OC)CC[C@@H]1OC(C)=O (stereo partly drawn),0.82µM*,-116.5*,1.16µM*,2.59µM*,0.92µM*,/
CCc1c(O)nc(SCC(=O)Nc2ccccc2OC)n(-c2ccccc2C)c1=O,-0.9%,24.8,-17.4%,-4.3%,17.4%,0.1%
CC1=NN(c2nc(-c3ccc(C)cc3)cs2)C(=O)C1N=Nc1cccc(O)c1 (stereo not drawn),?,32.1,-10.5%,-7.8%,16.4µM*,1.0%
COc1ccc(-c2oc(NC(=O)CCl)c(C#N)c2-c2ccc(OC)cc2)cc1,6.51µM*,-93.1*,?,?,5.17µM*,-5.8%
COc1ccccc1NC(=O)c1ccc([N+](=O)[O-])o1,13µM*,-83.0*,?,?,16.4µM*,10µM*
Cc1cccc(-c2nc(SCC(=O)NCc3ccco3)c3c(=O)n(C)c(=O)n(C)c3n2)c1,-24.1%,/,/,/,-20.7%,/
CCCCCCN1CCN(C2CN(Cc3ccc(F)cc3)S(=O)(=O)C2)CC1 (stereo not drawn),?,-6.0,-1.2%,-0.2%,?,/
CCCNC(=O)N1CCN(Cc2ccco2)CC1,-20.5%,-11.9,19.2%,15.8%,-11.0%,2.6%
N/C(=N\NS(=O)(=O)c1ccccc1C(F)(F)F)c1ccccn1,2.8%,0.0,-1.0%,5.6%,-16.5%,11.3%
CCOc1ccc2nc(N(Cc3cccnc3)C(=O)c3cccs3)sc2c1,1.9%,/,/,/,-4.7%,/
CCOc1ccc(C(=O)NCC2CCCN2S(=O)(=O)c2cccs2)cc1 (stereo not drawn),?,-9.1,5.8%,-1.4%,-28.7%,-5.9%
NC(=S)N/N=C/c1ccc(-c2cc(Cl)cc(Cl)c2)o1,5.8µM*,-18.0,8.4%,4.8%,2.06µM*,-4.3%
